The nature of test [1]: qHTS assay to identify small molecule agonists of the vitamin D receptor (VDR) signaling pathway - cell viability counter screen (AID 743224). Note: series mostly up to about 63 µM; % is set by controls: 0 for no effect and ±100 for the full control effect; nearly all actives have a fitted effect of over 50% in size. The method, boiled down:
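Viability is measured in the same wells as the VDR-bla reporter assay: after 16 h compound treatment and 2 h substrate loading, CellTiter-Glo is added and luminescence read 30 min later.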

Test [2] is described as follows: qHTS assay to identify small molecule antagonists of the vitamin D receptor (VDR) signaling pathway - cell viability counter screen (AID 743225). Note: % is set by controls: 0 for no effect and ±100 for the full control effect; nearly all actives have a fitted effect of over 50% in size. The method, boiled down:
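HEK293T VDR-bla; cpd + 1a,25-(OH)2D3 3 nM final, 16 h 37C/5% CO2; B/G FRET substrate 2 h RT; then CellTiter-Glo 30 min RT, luminescence.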
(In qHTS, concentration-response curves come from the screen itself.)

A short description of test [3]: qHTS assay to identify small molecule agonists of the NFkB signaling pathway (AID 1159509; active = well fitted curve in the direction sought with a large enough effect in the signal ratio in the repeat runs, not every such curve was filed as active; the % refers to the signal ratio; note: series mostly up to about 61 µM; % is set by controls: 0 for no effect and ±100 for the full control effect). The method, boiled down:
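NFkB-bla ME-180 cells carry a beta-lactamase reporter under an NF-kB response element. They were plated overnight, then exposed to compounds for 5 h at 37 C. Read-out is LiveBLAzer FRET after 1.5 hr at room temperature (405 nm excitation; 460/530 nm emission).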

Test [4] in a line: qHTS assay to identify small molecule agonists of the NFkB signaling pathway - cell viability counter screen (AID 1159515; calls by dose curve; note: series mostly up to about 61 µM; % is set by controls: 0 for no effect and ±100 for the full control effect; nearly all actives have a fitted effect of over 55% in size). In a few lines:
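Multiplexed viability readout: after the 5 hr compound exposure and 1.5 hr FRET substrate step, CellTiter-Glo reagent went into the same NFkB-bla ME-180 wells; ATP luminescence was measured after 30 min at room temperature.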

A short description of test [5]: qHTS assay to identify small molecule agonists of the endoplasmic reticulum stress response signaling pathway (AID 1159516; active = well fitted activation curve with a large enough effect in the signal ratio in the repeat runs, not every such curve was filed as active; the % refers to the signal ratio; note: % is set by controls: 0 for no effect and ±100 for the full control effect). In a few lines: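 Tox21 10K library screened in quantitative HTS format on ESRE-bla HeLa cells, a beta-lactamase reporter under ER stress response element control; 5 hr treatment, FRET read.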
Test [6] is described as follows: qHTS assay to identify small molecule agonists of the endoplasmic reticulum stress response signaling pathway - cell viability counter screen (AID 1159517; calls by dose curve; note: series mostly up to about 61 µM; % is set by controls: 0 for no effect and ±100 for the full control effect; nearly all actives have a fitted effect of over 50% in size). The method, boiled down:
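CellTiter-Glo was added to wells already read for beta-lactamase FRET, and luminescence was recorded 30 min later. Cells: ESRE-bla HeLa, 1,500 per well, compound exposure 5 hr at 37 C.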

A short description of test [7]: qHTS assay to identify small molecule antagonists of the retinoid-related orphan receptor gamma (ROR-gamma) signaling pathway - cell viability counter screen (AID 1159520). Note: % is set by controls: 0 for no effect and ±100 for the full control effect; nearly all actives have a fitted effect of over 50% in size. The method, boiled down: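 Tet-on ROR gamma CHO cells (1,000/well) were plated 4 hr, given compounds in DMSO for 2 hr at 37 C, then induced with 1 uM final doxycycline for 16 hr. Viability was read as ATP by CellTiter-Glo luminescence after 30 min.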

For test [8], the target named is Nuclear receptor ROR-gamma (Homo sapiens) (UniProt P51449). As to the kind of experiment: qHTS assay to identify small molecule antagonists of the retinoid-related orphan receptor gamma (ROR-gamma) signaling pathway (AID 1159521). In a few lines: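 Cells were plated, rested 4 h at 37 C, exposed to compounds for 2 h, then given 1 uM final doxycycline hyclate to induce RORγ expression. After 16 h, ONE-Glo luminescence from the ROR response element reporter was measured.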

Test [9] is described as follows: qHTS assay to identify small molecule agonists of the AP-1 signaling pathway - cell viability counter screen (AID 1159525; calls by dose curve; note: nearly all actives have a fitted effect of over 55% in size). The method, boiled down:
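ME-180 AP-1-bla, 2500 cells/well, Opti-MEM + 0.5% dialyzed FBS; overnight 37 °C; cpd 15-pt titration, 5 h 37 °C; CellTiter-Glo 30 min RT; luminescence read; normalised to TOAB and DMSO controls.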

Test [10] is described as follows: qHTS assay to identify small molecule agonists of the AP-1 signaling pathway (AID 1159526; calls by dose curve; note: % is set by controls: 0 for no effect and ±100 for the full control effect).
Test [11] deals with Retinoic acid receptor RXR-alpha (Homo sapiens) (UniProt P19793). As to the kind of experiment: qHTS assay to identify small molecule agonists of the RXR signaling pathway (AID 1159527; calls by dose curve; note: nearly all actives have a fitted effect of over 35% in size; note: potency is the fitted concentration of half-maximal effect; for activation: % is set by controls: 0 for no effect and ±100 for the full control effect). The method, boiled down: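 Cells plated at 2,000/well, rested 5 hr at 37 C, pin-dosed with DMSO compound solutions, incubated 16 hr, then loaded with B/G FRET substrate for 2 hr at RT before dual-emission fluorescence reading.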
Sequence of Retinoic acid receptor RXR-alpha (Homo sapiens) (P19793 whole entry, looked up): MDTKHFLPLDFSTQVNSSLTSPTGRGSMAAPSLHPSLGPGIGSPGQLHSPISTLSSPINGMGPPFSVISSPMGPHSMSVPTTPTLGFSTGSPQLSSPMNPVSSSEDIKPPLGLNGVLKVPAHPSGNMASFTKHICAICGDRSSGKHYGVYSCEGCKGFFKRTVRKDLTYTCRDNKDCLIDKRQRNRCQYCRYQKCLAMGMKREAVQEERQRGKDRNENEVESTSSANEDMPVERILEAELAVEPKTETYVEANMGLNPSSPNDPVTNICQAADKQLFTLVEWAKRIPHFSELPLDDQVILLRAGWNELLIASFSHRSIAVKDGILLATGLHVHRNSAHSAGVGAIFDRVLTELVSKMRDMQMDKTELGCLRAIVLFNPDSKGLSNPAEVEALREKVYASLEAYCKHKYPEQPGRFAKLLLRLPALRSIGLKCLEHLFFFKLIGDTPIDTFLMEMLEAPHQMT

Test [12] in a line: qHTS assay to identify small molecule agonists of the RXR signaling pathway - cell viability counter screen (AID 1159529). In a few lines:
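Steps: seed RXR-alpha-UAS-bla HEK 293T cells in assay medium containing 2% charcoal-stripped FBS; incubate 5 hr; add compounds in DMSO; incubate 16 hr at 37 C; after the bla read, add CellTiter-Glo and read luminescence at 30 min.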

The nature of test [13]: qHTS assay to identify small molecule antagonists of the retinoid acid receptor (RAR) signaling pathway - cell viability counter screen (AID 1159551). Note: % is set by controls: 0 for no effect and ±100 for the full control effect; nearly all actives have a fitted effect of over 35% in size. In a few lines:
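Cytotoxicity counter screen in C3RL4 cells: 6 h compound exposure with 1 uM retinol (final), viability from cellular ATP by luminescence.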

A short description of test [14]: qHTS assay to identify small molecule antagonists of the retinoic acid receptor (RAR) signaling pathway (AID 1159552). In a few lines: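 Retinol at 1 uM final stimulated RARE-luciferase expression in C3RL4 cells exposed to test compounds for 6 hr at 37 C. Reduced luminescence, read 30 min after detection reagent, indicated pathway antagonism.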
A short description of test [15]: qHTS assay to identify small molecule agonists of the retinoic acid receptor (RAR) signaling pathway (AID 1159553). Note: potency is the fitted concentration of half-maximal effect. In a few lines:
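Agonist activity was scored in C3RL4 cells bearing a retinoic acid response element luciferase construct. Cells were treated with compounds for 6 hr at 37 C, and luciferase signal was measured as luminescence.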

Test [16] can be described thus: qHTS assay to identify small molecule antagonists of the estrogen related receptor (ERR) signaling pathway from Tox21 library - cell viability counter screen (AID 1224834). Note: % is set by controls: 0 for no effect and ±100 for the full control effect; nearly all actives have a fitted effect of over 30% in size. The method, boiled down: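 Cytotoxicity of test substances is gauged in the same ERR cells used for the antagonist screen, after 17.5 h of compound treatment at 37 C, by CellTiter-Fluor fluorescence measured after 30 min.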

The target in test [17] is Luciferin 4-monooxygenase (Photinus pyralis) (UniProt P08659). Put plainly: qHTS assay to identify small molecule inhibitors of firefly luciferase (AID 1224835). Note: series mostly up to about 120 µM; % is set by controls: 0 for no effect and ±100 for the full control effect; nearly all actives have a fitted effect of over 25% in size. The method, boiled down: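 Quantitative HTS format; KM concentrations of both substrates. Purified P. pyralis FLuc activity quantified from luminescence images.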
Sequence of Luciferin 4-monooxygenase (Photinus pyralis) (P08659 whole entry, looked up): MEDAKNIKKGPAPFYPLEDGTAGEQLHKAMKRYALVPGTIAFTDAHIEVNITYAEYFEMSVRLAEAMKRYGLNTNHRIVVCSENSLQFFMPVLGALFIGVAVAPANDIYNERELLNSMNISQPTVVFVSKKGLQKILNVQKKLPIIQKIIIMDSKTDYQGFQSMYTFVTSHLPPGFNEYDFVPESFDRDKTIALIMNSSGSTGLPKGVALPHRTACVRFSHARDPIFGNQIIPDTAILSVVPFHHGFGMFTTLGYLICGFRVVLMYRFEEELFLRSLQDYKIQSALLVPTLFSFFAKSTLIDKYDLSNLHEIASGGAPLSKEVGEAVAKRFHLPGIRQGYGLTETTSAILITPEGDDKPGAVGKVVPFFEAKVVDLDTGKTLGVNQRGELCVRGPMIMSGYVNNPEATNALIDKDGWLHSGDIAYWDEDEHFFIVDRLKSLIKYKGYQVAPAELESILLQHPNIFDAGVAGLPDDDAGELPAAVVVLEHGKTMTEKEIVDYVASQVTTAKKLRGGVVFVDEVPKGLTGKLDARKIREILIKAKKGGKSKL
Test [18] is described as follows: qHTS assay to identify small molecule agonists of the constitutive androstane receptor (CAR) signaling pathway - cell viability counter screen (AID 1224836). Note: series mostly up to about 92 µM; % is set by controls: 0 for no effect and ±100 for the full control effect; nearly all actives have a fitted effect of over 45% in size. The method, boiled down: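 Cells were seeded and incubated 4 hrs. Compounds were added across 15 concentrations together with PK11195 at 0.75 uM final. Plates were incubated 23 hrs at 37 C. CellTiter-Fluor was added and fluorescence measured.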

Test [19] is described as follows: qHTS assay to identify small molecule antagonists of the constitutive androstane receptor (CAR) signaling pathway - cell viability counter screen (AID 1224837). Note: series mostly up to about 92 µM; % is set by controls: 0 for no effect and ±100 for the full control effect; nearly all actives have a fitted effect of over 45% in size. The method, boiled down:
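Multiplexed cytotoxicity read-out for the CAR antagonist screen: double-stable HepG2-CYP2B6-hCAR cells co-treated with 50 nM CITCO (final) and compound over 15 concentrations, incubated 23 hr, then assessed by CellTiter-Fluor fluorescence.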

For test [20], the target named is Nuclear receptor subfamily 1 group I member 3 (Homo sapiens) (UniProt Q14994). Put plainly: qHTS assay to identify small molecule antagonists of the constitutive androstane receptor (CAR) signaling pathway (AID 1224838). Note: % is set by controls: 0 for no effect and ±100 for the full control effect; nearly all actives have a fitted effect of over 40% in size. The method, boiled down: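 Compounds were titrated across 15 concentrations onto HepG2 cells double-stably expressing hCAR and a CYP2B6-2.2kb reporter, together with 50 nM CITCO (final). After 24 h at 37 C, luciferase activity was measured by luminescence.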
Sequence of Nuclear receptor subfamily 1 group I member 3 (Homo sapiens) (Q14994 whole entry, looked up): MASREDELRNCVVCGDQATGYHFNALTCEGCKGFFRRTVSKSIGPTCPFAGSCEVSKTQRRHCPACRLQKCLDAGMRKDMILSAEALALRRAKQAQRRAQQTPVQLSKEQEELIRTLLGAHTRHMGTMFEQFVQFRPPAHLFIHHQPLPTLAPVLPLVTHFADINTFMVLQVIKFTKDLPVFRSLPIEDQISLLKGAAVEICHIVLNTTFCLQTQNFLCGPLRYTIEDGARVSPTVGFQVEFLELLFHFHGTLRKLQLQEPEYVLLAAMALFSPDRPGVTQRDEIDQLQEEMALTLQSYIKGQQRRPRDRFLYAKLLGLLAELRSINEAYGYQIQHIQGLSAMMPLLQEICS

Inconclusive results are not listed. Unmarked numbers belong to inactive results. The source made the active and inactive calls. Unless noted, calls come from the whole dose curve; as a rule, active = well fitted curve in the direction sought with a large enough effect in the repeat runs; inconclusive = weak or mixed curves; inactive = no such curve, though single readings can be large; an effect the other way counts as inactive or inconclusive.

On to `C[C@@H](O)C(=O)O`, for which the outcome in [1], in test [2], in test [3], in test [4], in test [5] and in [6] was inactive. Further, the result in test [7], in [8], in test [9], in test [10], in test [12] and in test [13] was inactive. Further, the molecule was called inactive in test [14], in [16], in test [18] and in test [19]. The Potency entry in [11], in test [15], in test [17] and in test [20] was “inactive” each time.
Turning to `N[C@@H](Cc1ccc(O)cc1)C(=O)O`, the activity change, negative = cytotoxicity in test [1] was 18.1% [at 13.2 µM]; in [6], 2.71% [at 6.95 µM]; in [12], 2.08% [at 6.97 µM]; in test [13], -0.852% [at 8.39 µM]; in test [19] it was 8.2% [at 8.39 µM]. Also, the activation in [3] is -0.279% [at 6.95 µM]; in test [5], -0.0263% [at 6.95 µM]; in test [10] it was -1.16% [at 6.97 µM]; in test [11] it was 0.71% [at 6.98 µM]; in test [15] it was 0.0879% [at 8.36 µM]. In addition, the activity, negative = cytotoxic in test [4] was 9.74% [at 6.95 µM]. For the same molecule, in [7], the activity, negative = cytotoxicity is 1.78% [at 8.39 µM]. For the same molecule, the activity change, negative = inhibition in test [8] was 1.55% [at 8.39 µM]; in test [17] it was 1.38% [at 10.5 µM]. For the same molecule, the viability change, negative = cytotoxic in test [9] was 1.17% [at 6.97 µM]; in test [16], 1.55% [at 8.39 µM]; in test [18], -0.95% [at 8.39 µM]. The activity, negative = inhibition in [14] is 7.5% [at 8.39 µM]; in test [20] it was -4.54% [at 8.39 µM].
For `O=C(O)CNC(=O)CNC(=O)CNC(=O)CSC(=O)c1ccccc1`, the outcome in test [1], in test [3], in [4], in test [5], in test [6] and in test [7] was inactive. Also, the molecule was classed as inactive in test [8], in test [9], in [10], in test [12], in test [13] and in [14]. The call in [16], in test [18] and in test [19] was inactive. The Potency result in test [11], in [15], in test [17] and in test [20] was “inactive” throughout.
As to `O=S(=O)(O)c1ccc2c(N=Nc3ccc(S(=O)(=O)O)c4ccccc34)c(O)c(S(=O)(=O)O)cc2c1`, the activity change, negative = cytotoxicity in test [1] is -0.166% [at 5.95 µM]; in [6], 0.511% [at 6.95 µM]; in test [12], 0.355% [at 6.97 µM]; in test [13], -2.67% [at 8.39 µM]; in [19], -18.2% [at 8.39 µM]. For the same molecule, the viability change, negative = cytotoxic in test [2] is 6.08% [at 6.95 µM]; in test [9] it was 6.35% [at 6.97 µM]; in [16] it was -6.16% [at 8.39 µM]; in test [18] it was -7.02% [at 8.39 µM]. The activation in [3] is 0.493% [at 6.95 µM]; in [5], -2.39% [at 6.95 µM]; in [10], -3.05% [at 6.97 µM]; in test [11], 0.333% [at 6.98 µM]; in [15] it was -2.37% [at 8.36 µM]. Further, the activity, negative = cytotoxic in [4] is 6.88% [at 6.95 µM]. Moreover, the activity, negative = cytotoxicity in test [7] was -3.34% [at 8.39 µM]. Moreover, the activity change, negative = inhibition in [8] is 0.236% [at 8.39 µM]; in [17], -3.96% [at 10.5 µM]. Besides, the activity, negative = inhibition is 111% [at 8.39 µM] in test [14] and -7.08% [at 8.39 µM] in test [20].
For the molecule `COC(=O)c1ccccc1C(=O)O`, the molecule was classed as inactive in test [3], in [4], in [5], in [6], in [7] and in test [8]. Also, the outcome in test [9], in [10], in [12], in test [13], in [14] and in test [16] was inactive. Also, the outcome in test [18] and in test [19] was inactive. Moreover, the Potency in test [11] is 21.9 µM (active). Further, the Potency result in test [15], in test [17] and in test [20] was “inactive” throughout.
On to `CC1(C)[C@H]2CC[C@](C)(C2)[C@H]1O`, for which the call in [1], in test [3], in test [4], in test [5], in [6] and in test [7] was inactive. For the same molecule, the result in test [8], in test [9], in test [10], in test [12], in [13] and in test [14] was inactive. Further, the molecule was classed as inactive in [16], in test [18] and in test [19]. For the same molecule, the Potency result in [11], in test [15], in test [17] and in test [20] was “inactive” in each case.
As for `CC(=O)Nc1ccc(OC(=O)c2ccccc2OC(C)=O)cc1`, the molecule was classed as inactive in [1], in [2], in test [3], in test [4], in test [5] and in [6]. Besides, the molecule was called inactive in [7], in [8], in [9], in test [10], in test [12] and in test [13]. Moreover, the molecule was called inactive in test [14], in test [16], in [18] and in test [19]. Moreover, the Potency result in test [11], in test [17] and in test [20] was “inactive” throughout. The Potency in test [15] was 23.7 µM (active).

The values are drawn from PubChem BioAssay (Tox21).
